Measured values reported in PubChem BioAssay (NCATS).
Records with an inconclusive call do not appear. A number with no mark means an inactive call. The source made the active and inactive calls. Calls come from the whole dose curve.

target: Peroxisome proliferator-activated receptor delta (Homo sapiens) (UniProt Q03181); test: qHTS assay for small molecule agonists of peroxisome proliferator-activated receptor delta signaling (AID 588534); settings: HEK293T PPARdelta-UAS-bla, beta-lactamase ratio, 18 h; series mostly up to 76.7 µM; activation: at the top concentration;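 note: 0% = DMSO basal wells and 100% = positive control agonist at 10 µM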
Sequence (Q03181 whole entry, looked up): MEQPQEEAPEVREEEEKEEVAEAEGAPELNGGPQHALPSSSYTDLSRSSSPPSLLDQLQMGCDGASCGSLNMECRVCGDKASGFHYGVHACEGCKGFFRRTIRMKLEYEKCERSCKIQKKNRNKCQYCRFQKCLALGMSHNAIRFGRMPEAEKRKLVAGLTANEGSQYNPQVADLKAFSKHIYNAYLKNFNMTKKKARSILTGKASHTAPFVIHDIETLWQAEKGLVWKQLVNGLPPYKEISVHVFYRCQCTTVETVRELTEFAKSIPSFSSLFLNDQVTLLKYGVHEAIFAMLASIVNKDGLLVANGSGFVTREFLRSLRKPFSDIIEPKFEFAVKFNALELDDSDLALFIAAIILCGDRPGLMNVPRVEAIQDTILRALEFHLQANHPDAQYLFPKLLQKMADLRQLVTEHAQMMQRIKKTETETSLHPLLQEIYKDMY
In short: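 Cell-based beta-lactamase reporter assay run in agonist mode: cells seeded and incubated 5 hrs at 37 C, compounds added and incubated 18 hrs at 37 C. CCF4 dye fluorescence read after 2 hrs at RT; EC50 and efficacy from Hill fits.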

Structure (SMILES) | activation [%] | outcome
O=[N+]([O-])c1cccc(C(F)(F)F)c1 | 2.45 | 
CCCCC(CC)COC(=O)/C=C\C(=O)OCC(CC)CCCC (stereo not given) | 3.59 | 
CCCCCCN | 2.91 | 
Oc1ccc(O)c2c(O)cccc12 | 4.35 | 
CCCCCCCCCCCCCO | -5.16 | 
COC(=O)c1cccc(C)c1S(=O)(=O)NC(=O)Nc1nc(OCC(F)(F)F)nc(N(C)C)n1 | -4.81 | 
CC(C)(C)OCC1CO1 (stereo not given) | 11.4 | 
C=C(C)C(=O)OCCN(C)C | -0.589 | 
CCOCC(=O)O | 3.72 | 
CC(C)N(C)C | -3.05 | 
NC(=O)NC(N)=O | 3.69 | 
Cc1ccccc1C=O | -1.44 | 
CCc1ccccc1 | -0.0958 | 
Cc1cscn1 | 4.87 | 
O=c1[nH]ncc2ccccc12 | -8.59 | 
CSc1ccc(C=O)cc1 | 12.5 | 
NC=O | 6.98 | 
CC/C=C/CCCCCCCCCCOC(C)=O | 1.34 | 
O=[N+]([O-])c1cccc(Cl)c1 | -6.37 | 
COC(OC)(C(=O)c1ccccc1)c1ccccc1 | 7.67 | 

Structure (SMILES) | activation [%] | outcome
NS(=O)(=O)O | 7.69 | 
O=C(O[C@@H](C(=O)O)[C@@H](OC(=O)c1ccccc1)C(=O)O)c1ccccc1 | 6.26 | 
CC(C)COC(=O)COc1cc(Cl)c(Cl)cc1Cl | -3.52 | 
Cc1cc(C(C)(C)CC(C)(C)C)ccc1OCCOCC[N+](C)(C)Cc1ccccc1 | -10.7 | 
O=C(O)c1ccc(CO)o1 | -2.71 | 
CCOCCOCCOCC | -0.184 | 
c1cc2c3c(c1)ccc1cccc(c13)C2 | 4.33 | 
CC(=O)OC1CCC(C(C)(C)C)CC1 (stereo not given) | 2.6 | 
CNc1ccc(O)cc1 | 0.16 | 
CCNS(=O)(=O)c1ccc(C)cc1 | -0.0574 | 
CC(=O)C1(C)CC2=C(CCCC2(C)C)CC1C (stereo not given) | 1.6 | 
CC(=O)c1cc(C)oc1C | -2.59 | 
C1CCC2OC2C1 (stereo not given) | 1.99 | 
CC12CCC(CC1=O)C2(C)C (stereo not given) |  | inactive
O=C1NC(=O)c2cc([N+](=O)[O-])ccc21 | -3.27 | 
CCCCC(CC)CN (stereo not given) |  | inactive
C/C(C=O)=C/c1ccccc1 | 6.81 | 
C=C(C)C(=O)OCCC[Si](Cl)(Cl)Cl | -0.262 | 
CCCCCCCCCCCCCC(=O)OC | 3.31 | 
CC(C)(O)CCC(C)(C)O | 0.668 | 
